Tests used:
Test in all cases: PBM binding z-score (relative to random genomic background probes); higher = stronger binding; sequences stand for … in GC…GCGATTGACAGCGTAGAATGAAGG
[1] = test system: FXR:RXRa (NR concentration 270 nM, RXRa partner concentration 90 nM)
How it was run: (§1)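 The probes on custom Agilent 4×180K protein-binding microarrays were double-stranded, with 34-nt variable regions bearing direct-repeat seeds, single-nucleotide variants, half-site ablations and random human genomic background sequences. Incubation lasted 1 h with ligand-free nuclear receptor dimers in PBS pH 7.4, 2% milk, 0.02% Triton X-100, 1 mM DTT, 0.2 mg/mL BSA and 0.4 mg/ml salmon testes DNA. Antibodies against each partner (one per run) detected bound dimers, and fluorescence scans were regression-normalized. Binding z-scores take the random background probes as reference.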

[2] = test system: LXRa:RXRa (NR concentration 270 nM, RXRa partner concentration 90 nM)
How it was run: as §1

[3] = test system: LXRa homodimer (NR concentration 270 nM)
How it was run: as §1

[4] = test system: LXRb:RXRa (NR concentration 270 nM, RXRa partner concentration 90 nM)
How it was run: as §1

[5] = test system: LXRb homodimer (NR concentration 270 nM)
How it was run: as §1

[6] = test system: PPARa:RXRa (NR concentration 270 nM, RXRa partner concentration 90 nM)
How it was run: as §1

[7] = test system: PPARg:RXRa (NR concentration 180 nM, RXRa partner concentration 90 nM)
How it was run: as §1

[8] = test system: PPARg:RXRa 270nM:90nM, anti-RXR (NR concentration 270 nM, RXRa partner concentration 90 nM)
How it was run: as §1

[9] = test system: PPARg:RXRa 30nM:10nM, anti-RXR (NR concentration 30 nM, RXRa partner concentration 10 nM)
How it was run: as §1

[10] = test system: PPARg:RXRa 90nM:30nM, anti-RXR (NR concentration 90 nM, RXRa partner concentration 30 nM)
How it was run: as §1

| Sequence | PBM binding z-score [1] | PBM binding z-score [2] | PBM binding z-score [3] | PBM binding z-score [4] | PBM binding z-score [5] | PBM binding z-score [6] | PBM binding z-score [7] | PBM binding z-score [8] | PBM binding z-score [9] | PBM binding z-score [10] |
| --- | --- | --- | --- | --- | --- | --- | --- | --- | --- | --- |
| TCTTGTAGATCAACAGGAGGTTAAGACAGATCGA | 0.088 | 1.15 | -0.145 | 0.737 | -0.342 | 1.3 | 0.205 | 1.36 | 2.4 | 2.07 |
| CCAGACAGGTGAGAGGGTAACTCAGCCTCGATTA | 0.0104 | 0.0679 | -0.0244 | 0.043 | -0.609 | 1.65 | 1.99 | 2.94 | 0.655 | 2.18 |
| GATACAGGGTCACCTAGAGGCCAGAGTATGGAAA | 6.92 | 4.72 | -0.102 | 3.99 | -0.035 | 5.79 | 6.93 | 6.02 | 2.71 | 4.91 |
| GGAACGAGGGCAAGTTCATAGCAGAGTTTGATGG | 2.59 | 1.97 | 0.721 | 1.46 | -0.0122 | 2.95 | 2.11 | 2.35 | 0.471 | 1.57 |
| TCTAGCAGGCCAGAGGGTCACACAAGAGGTACGG | 1.67 | 1.66 | -0.408 | 1.83 | -1.34 | 3.11 | 2.49 | 3.28 | 2.36 | 3.09 |
| GGACCAAGGTGAATAGGTCGTTGATGAGTAGGCG | 0.798 | 0.779 | -0.0064 | 0.446 | -0.809 | 2.28 | 1.47 | 1.59 | 0.243 | 0.903 |
| CGGACTAGGTCAGAACAGGACAGTGAAGGATGAT | 1.12 | 0.71 | -0.0673 | 0.176 | -0.579 | 2.36 | 4.2 | 3.5 | 1.01 | 2.58 |
| CCTACTGGGCCAAGGTCGTTGATCAGTCAAAGCA | 0.16 | 0.0412 | -0.352 | 0.25 | -0.992 | 1.56 | 1.7 | 2.33 | 0.177 | 1.6 |
| CAGCCTAGGTCGGGGCCAGTATAGGAGGAACGTT | -0.375 | -0.409 | -0.6 | -0.47 | -1.25 | -0.00359 | -0.199 | -0.885 | -1.38 | -0.981 |
| GTACCAATGTGAATAGGTCGTTGATGAGTAGGCG | -0.0565 | -0.171 | -0.443 | -0.196 | -0.467 | 0.275 | 0.47 | -0.162 | -0.118 | -0.255 |
| CCGACTGGGGCAGAAAGGTTACCAGACCATCCGG | 0.0987 | 0.481 | -0.312 | 0.525 | -1.23 | 2.1 | 1.47 | 2.61 | 0.619 | 2.04 |
| ATTAGCAGGCCAAGGGTCACTCAAGATTAGTCCG | 2.8 | 2.8 | 0.436 | 2.69 | -0.147 | 4.73 | 7.98 | 7.44 | 6.52 | 7.55 |
| CCAACTGGGGCATAAGGTTACCATAAGCCAGCCC | 0.142 | 1.69 | -0.161 | 0.858 | -1.05 | 2.56 | 3.63 | 3.93 | 1.9 | 3.24 |
| AATACAGGGTCATCGTAGGCTAGAGTACGCACAG | 7.1 | 6.2 | 2.25 | 4.59 | 1.4 | 6 | 6.55 | 5.9 | 2.52 | 4.76 |
| AATAGAGGGTCATCGTAGGCCAGAGTACGCACAG | 6.8 | 6.19 | 1.56 | 3.89 | 0.604 | 5.5 | 5.46 | 5.11 | 2.13 | 3.89 |
| TAGCCTAGGTCAGATCGAGCCAGTATACGCTATA | 1.14 | 0.783 | -0.473 | 0.421 | -0.463 | 1.42 | 0.564 | 0.606 | -0.102 | 0.29 |
| GCAGACAGGCGAAACGCAGGTAACTCAGGGTGGC | -0.64 | -0.615 | -0.761 | -1 | -1.38 | -0.682 | 0.297 | -0.871 | -0.326 | -0.791 |
| CCAGACAGGAGAAAGGTAACTCAGTCTGGTACGC | -0.00582 | -0.0922 | -0.373 | -0.0883 | -0.51 | 0.347 | 0.817 | 1.46 | 0.169 | 0.958 |
| CCTACCAGGCCAATCTGGGTCACTCAAGGCTTGA | 1.15 | 1.52 | 0.0755 | 1.01 | -0.051 | 2.92 | 2.3 | 2.4 | -0.0148 | 1.57 |
| TCCTATAGGTAATACAGGTGAAAGTCGGCATCTA | 0.774 | 0.986 | -0.00145 | 0.839 | 0.103 | 1.84 | 0.918 | 1.91 | 3.2 | 2.41 |
| ATCGAAAGGTCGAGGTGAGTGTAGAGAAAGGGAA | 4.53 | 3.52 | 0.118 | 2.74 | 0.572 | 4.69 | 3.13 | 3.76 | 1.42 | 2.6 |
| TCATATAGTTAAATGCTAGGTGAAAGTCCGATCT | 0.982 | 0.66 | 0.335 | 0.729 | 0.331 | 0.834 | 0.464 | 2.11 | 3.69 | 2.89 |
| AACACAGGGTCACTAGGCCAGAGTAGGTACGAAT | 6.27 | 4.48 | 0.354 | 3.63 | 0.661 | 5.75 | 7.72 | 6.51 | 2.84 | 5.42 |
| CTACCAAGGTGAACAAGGCCGTTGATTACTATTC | 0.303 | 0.209 | -0.224 | 0.646 | -0.622 | 1.25 | 0.647 | 0.527 | -0.248 | 0.152 |

Source: the supplement of paper PMC6555819
